High-throughput results as filed in PubChem BioAssay.
Compounds with a hit are over-represented: about 2.3% of the library has one in this group of screens.
Fam108B inh – mouse Fam108B serine hydrolase inhibitors, primary screen, counter-screen for RBBP9 inhibitor project, biochemical, fluorescence polarization | inhibition, % at 9.51 µM | AID 1947, 2009 | 0.33% of 300,000 active | recombinant Fam108B, FP-Rh probe fluorescence polarization;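 active = inhibition above the screen mean inhibition plus 3 SD, computed separately per campaign, cut at about 18% in these data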;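 also: inhibitors lower polarization as less probe binds the enzyme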
pPAFAH FP inh – pPAFAH enzyme inhibitors, primary screen, biochemical, fluorescence polarization, human; Platelet-activating factor acetylhydrolase (Homo sapiens), Q13093; recombinant pPAFAH, FP-rhodamine probe fluorescence polarization; inhibition, % at 3.39 µM; 1.5% of 330,000 active;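 active = inhibition above the mean inhibition across the screen plus 3 SD, cut at about 25% in these data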;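 also: inhibitors block binding of the rhodamine activity-based probe so polarization drops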
PAD4 FP inh – human PAD4 inhibitors, primary screen, biochemical, fluorescence polarization, 1536-well format; recombinant PAD4, RCA probe fluorescence polarization; AID 485272, 2010; Protein-arginine deiminase type-4 (Homo sapiens), Q9UM07; 0.41% of 330,000 active; inhibition, % at 6.36 µM;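 active = percent inhibition above a cutoff equal to the mean of all tested compounds plus 3 SD, cut at about 15% in these data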
GSTO1 counter – inhibitors of recombinant GSTO1, primary screen, counter-screen for RBBP9 inhibitor project, biochemical, fluorescence polarization; AID 1974, 2009; activity-based probe fluorescence polarization; inhibition, % at 5.96 µM; Glutathione S-transferase omega-1 (Homo sapiens), P78417; 1.1% of 300,000 active;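 active = inhibition above the campaign mean inhibition plus 3 SD, cut at about 35% in these data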
PME-1 primary – PME-1 inhibitors via competitive probe labeling, primary screen, biochemical, fluorescence polarization, FP-Rh probe, HTS; recombinant PME-1; Protein phosphatase methylesterase 1 (Homo sapiens), Q9Y570; 0.53% of 320,000 active; AID 2130, 2009; inhibition, % at 5.9 µM;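 active = inhibition above the campaign mean of all compounds plus 3 SD, cut at about 26% in these data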;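 also: competitive labeling of PME-1 active site by serine hydrolase directed probe; inhibitors block probe labeling so polarization falls and inhibition rises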
Each line names hits and unclear results; the compound was inactive in the other large screens.

COC(=O)CC#N	none (no result: Fam108B inh, GSTO1 counter)
COc1cc(/C=N/NC(=O)[C@H](Cc2c[nH]c3ccccc23)NC(=O)OCC(C)C)cc([N+](=O)[O-])c1O	pPAFAH FP inh 29.5, PME-1 primary 29.8
Cc1cc(C(=O)CSc2nnc(N)s2)c(C)n1CCc1ccc(Cl)cc1	none
Cc1cc(C)c(-c2c(O)c3cccnc3n(C)c2=O)c(C)c1	none
O=C(COC(=O)CCOc1ccccc1)Nc1ncc(Cl)cc1Cl	none
COc1cccc(C2C3(C#N)C(N)=NC(OC)(OC)C23C#N)c1 (centres undefined)	none
N#Cc1c(N)sc(=S)c2c1CCCCC2	pPAFAH FP inh 29
Cc1cc(=O)oc2c3c(cc(OCC(=O)N[C@@H](Cc4ccccc4)C(=O)O)c12)OC(C)(C)CC3	none
CC(=O)c1ccc(OCCCC(=O)Nc2ccc(S(=O)(=O)N3CCOCC3)cc2)cc1	none
O=C(Cc1cc(=O)[nH][nH]1)N/N=C/c1ccccc1Cl	none
CCC1COC(c2cccn2Cc2ccc(Cl)cc2)=N1 (centres undefined)	pPAFAH FP inh 28
CCCCC1C(=O)N(c2ccccc2)N(c2ccc(O)cc2)C1=O (centres undefined)	none
CC(C)(C)OC(=O)C[C@@H]1C/C=C\C[C@H](CC(=O)N(CCO)Cc2ccccc2)C(=O)NCCOC1=O	none (no result: Fam108B inh, GSTO1 counter, PME-1 primary)
COCCOc1cc(NC(=O)c2ccccc2)c(Cl)cc1Cl	none
COc1ccccc1OCCC(=O)OCC(=O)Nc1ncc(Cl)cc1Cl	pPAFAH FP inh 26.0
Cc1ccc(C(=O)OCC(=O)NC(C)C2CC3CCC2C3)cc1N (centres undefined)	pPAFAH FP inh 30 (no result: Fam108B inh, GSTO1 counter, PME-1 primary)
CC1=C(C(=O)OCc2ccccc2)C(c2ccc(C(C)(C)C)cc2)NC(=O)N1CCCCCC(=O)O (centres undefined)	pPAFAH FP inh 25
O=C1c2cccc3c(N4CCCCC4)ccc(c23)C(=O)N1c1cccc(O)c1	PME-1 primary 27
CCCN(CC(=O)Nc1ccccc1C)C(=O)COC(=O)CSc1ccc([N+](=O)[O-])cc1	PME-1 primary 28.1
Cc1ccc(CN2CCN(/N=C/c3ccc(O)c(O)c3)CC2)cc1	GSTO1 counter 36
CCC(C)N(C(=O)c1csnn1)C(C(=O)NC1CCCC1)c1c(F)cccc1Cl (centres undefined)	none
CCc1ccc(Nc2n[n+](-c3ccccc3)c(-c3ccc(N(CC)CC)cc3)s2)cc1	pPAFAH FP inh 30
Nc1[nH]ncc1-c1ccccc1	none
O=C(CCc1ccccc1)NNC(=S)NCc1ccc(Cl)cc1	pPAFAH FP inh 28
COc1ccccc1CNC(=O)c1n[nH]c2ccccc12	pPAFAH FP inh 28
O=c1oc2ccccc2nc1/C=C(O)/C=C\c1ccccc1	pPAFAH FP inh 33
CC(Oc1ccccc1F)c1nnc(SCC(=O)Nc2ccc(N3CCOCC3)cc2)o1 (centres undefined)	none (no result: Fam108B inh, GSTO1 counter)
Cc1ccc(S(=O)(=O)N2CCN(CC(=O)Nc3ccccc3Cl)CC2)cc1	none (no result: Fam108B inh, GSTO1 counter)
Cc1ccc(-c2csc3nc4ccc(C(=O)NCCO)cc4c(=O)n23)cc1	none
NC(=O)c1c(NC(=O)CSc2nnc(-c3ccco3)n2-c2ccccc2)sc2c1CCC2	pPAFAH FP inh 33
COc1ccc(CNC(=O)COC(=O)c2ccc(C(=O)c3ccccc3)cc2)cc1	pPAFAH FP inh 31 (no result: Fam108B inh, GSTO1 counter, PME-1 primary)
CNC(=O)CS(=O)CC(=O)Nc1cc(OCCOC)c(Cl)cc1Cl (centres undefined)	pPAFAH FP inh 30
CCC(=O)Nc1ccc2nc3c(=O)[nH]c(=S)[nH]c3nc2c1	pPAFAH FP inh 26
CC(=O)Nc1ccc(S(=O)(=O)NC2=C(N3CCN(Cc4ccccc4)CC3)C(=O)c3ccccc3C2=O)cc1	none
CCC1Sc2ccc(S(=O)(=O)CCC(=O)Nc3cc(C)ccn3)cc2NC1=O (centres undefined)	none
CCC(C(=O)O)n1c2ccccc2c2cn[nH]c(=O)c21 (centres undefined)	none
CCOC(=O)c1c2c3c(cccc3n(C)c1=O)C(=O)c1ccccc1-2	pPAFAH FP inh 31, PME-1 primary 28
COc1ccc(OC)c(C(c2nnnn2C2CCCC2)N2CCN(c3ccccc3)CC2)c1 (centres undefined)	none
CN(Cc1ccc(Cl)cc1)C(=O)CCl	GSTO1 counter 86
